Measurements taken from PubChem BioAssay AID1159580 (chemical genetic matrix, 2015).
Values joined by “and” are separate entries in the source; they are usually repeats but may differ in a detail not shown here. Equal entries are not always repeated. Hit rate of the full screen: of about 5,500 compounds, about 2,000 (36%) were called active. Inconclusive results (about 18%) are left out. Rule as the data show it: active = normalized growth mostly below about 0.91 (no sharp cut-off); inconclusive = no clear call, values can overlap the other calls; inactive = mostly above about 0.92. The list shows a part of the results.

Assay: chemical genetic growth profiling, strain panel (AID 1159580);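 also: tested at 20 µM; growth read once vehicle control cultures reached saturation at 30 °C; 1 = growth at the plate median or of vehicle wells; lower values mean less growth of the strain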
Details: growth OD

Measured: normalized growth

C/C=C(/C)C(=O)O[C@H]1CC[C@@]2(C)[C@@H]3CC[C@H]4[C@]5(O)C[C@H](O)[C@@]6(O)[C@@H](CN7C[C@@H](C)CC[C@H]7[C@@]6(C)O)[C@]5(O)C[C@@]42O[C@]13O
inactive: S. cerevisiae deletion strains, locus YBR021W, strain FUR4, active compounds read low 1 | S. cerevisiae deletion strains, locus YBR229C, strain ROT2, active compounds read low 1.01 | S. cerevisiae deletion strains, locus YCL029C, strain bik1, active compounds read low 0.988 | S. cerevisiae deletion strains, locus YDL035C, strain GPR1, active compounds read low 0.991 | S. cerevisiae deletion strains, locus YDL074C, strain BRE1, active compounds read low 0.981 | S. cerevisiae deletion strains, locus YDL101C, strain DUN1, active compounds read low 1.02 | S. cerevisiae deletion strains, locus YDL185W, strain tfp1, active compounds read low 0.966 | S. cerevisiae deletion strains, locus YDL192W, strain arf1, active compounds read low 0.966 | S. cerevisiae deletion strains, locus YDR101C, strain arx1, active compounds read low 0.981 | S. cerevisiae deletion strains, locus YDR162C, strain NBP2, active compounds read low 1.05 | S. cerevisiae deletion strains, locus YDR318W, strain mcm21, active compounds read low 0.987 | S. cerevisiae deletion strains, locus YDR388W, active compounds read low 0.98 | S. cerevisiae deletion strains, locus YDR502C, strain sam2, active compounds read low 0.988 | S. cerevisiae deletion strains, locus YEL061C, strain CIN8, active compounds read low 1 | S. cerevisiae deletion strains, locus YER110C, active compounds read low 0.964 | S. cerevisiae deletion strains, locus YER155C, strain BEM2, active compounds read low 1 | S. cerevisiae deletion strains, locus YER167W, strain BCK2, active compounds read low 0.995 | S. cerevisiae deletion strains, locus YGL078C, strain dbp3, active compounds read low 0.993 | S. cerevisiae deletion strains, locus YGL086W, strain mad1, active compounds read low 0.975 | S. cerevisiae deletion strains, locus YGL248W, strain PDE1, active compounds read low 1.03 | S. cerevisiae deletion strains, locus YGR078C, strain PAC10, active compounds read low 1.05 | S. cerevisiae deletion strains, locus YGR135W, strain pre9, active compounds read low 0.993 | S. cerevisiae deletion strains, locus YGR252W, strain gcn5, active compounds read low 1.11 | S. cerevisiae deletion strains, locus YHR030C, strain SLT2, active compounds read low 0.988 and 0.996 | S. cerevisiae deletion strains, locus YHR079C, strain IRE1 (second series), active compounds read low 0.969 | S. cerevisiae deletion strains, locus YHR079C, strain IRE1, active compounds read low 0.969 | S. cerevisiae deletion strains, locus YHR094C, strain hxt1, active compounds read low 0.981 | S. cerevisiae deletion strains, locus YHR129C, strain ARP1, active compounds read low 0.996 | S. cerevisiae deletion strains, locus YHR200W, strain rpn10, active compounds read low 0.964 | S. cerevisiae deletion strains, locus YIL066C, strain RNR3, active compounds read low 1.01 | S. cerevisiae deletion strains, locus YIL073C, strain SPO22, active compounds read low 0.949 | S. cerevisiae deletion strains, locus YIL125W, strain kgd1, active compounds read low 1 | S. cerevisiae deletion strains, locus YIR030C, strain dcg1, active compounds read low 0.977 | S. cerevisiae deletion strains, locus YJL095W, strain BCK1, active compounds read low 1.05 and 0.999 | S. cerevisiae deletion strains, locus YJL134W, strain LCB3, active compounds read low 0.996 | S. cerevisiae deletion strains, locus YJL168C, strain set2, active compounds read low 0.982 | S. cerevisiae deletion strains, locus YJL187C, strain SWE1 (second series), active compounds read low 1.07 | S. cerevisiae deletion strains, locus YJR043C, strain POL32, active compounds read low 1.02 | S. cerevisiae deletion strains, locus YJR066W, strain TOR1, active compounds read low 0.928 | S. cerevisiae deletion strains, locus YKL009W, strain mrt4, active compounds read low 0.948 | S. cerevisiae deletion strains, locus YKL068W, active compounds read low 0.987 | S. cerevisiae deletion strains, locus YKL085W, strain MDH1 (second series), active compounds read low 0.979 | S. cerevisiae deletion strains, locus YKL085W, strain MDH1, active compounds read low 0.979 | S. cerevisiae deletion strains, locus YKR001C, strain vps1, active compounds read low 0.965 | S. cerevisiae deletion strains, locus YLR039C, strain RIC1, active compounds read low 0.908 | S. cerevisiae deletion strains, locus YLR058C, strain SHM2, active compounds read low 1.01 | S. cerevisiae deletion strains, locus YLR102C, strain apc9, active compounds read low 0.975 | S. cerevisiae deletion strains, locus YLR113W, strain HOG1, active compounds read low 0.995 | S. cerevisiae deletion strains, locus YLR262C, strain YPT6, active compounds read low 0.934 | S. cerevisiae deletion strains, locus YLR268W, strain sec22, active compounds read low 0.97 | S. cerevisiae deletion strains, locus YLR330W, strain CHS5, active compounds read low 0.986 | S. cerevisiae deletion strains, locus YLR342W, strain FKS1 (second series), active compounds read low 1.05 | S. cerevisiae deletion strains, locus YLR371W, strain rom2, active compounds read low 0.982 | S. cerevisiae deletion strains, locus YLR418C, strain cdc73, active compounds read low 0.988 | S. cerevisiae deletion strains, locus YML016C, strain PPZ1, active compounds read low 1 | S. cerevisiae deletion strains, locus YML032C, strain rad52, active compounds read low 1 | S. cerevisiae deletion strains, locus YML124C, strain tub3, active compounds read low 0.984 | S. cerevisiae deletion strains, locus YMR078C, strain ctf18, active compounds read low 0.958 | S. cerevisiae deletion strains, locus YMR223W, strain ubp8, active compounds read low 1 | S. cerevisiae deletion strains, locus YMR263W, strain SAP30, active compounds read low 1.01 | S. cerevisiae deletion strains, locus YMR307W, strain GAS1, active compounds read low 1.15 | S. cerevisiae deletion strains, locus YNL067W, strain RPL9B, active compounds read low 1.03 | S. cerevisiae deletion strains, locus YNL183C, strain NPR1, active compounds read low 0.974 | S. cerevisiae deletion strains, locus YNL233W, strain BNI4, active compounds read low 1.03 | S. cerevisiae deletion strains, locus YNL250W, strain rad50, active compounds read low 0.962 | S. cerevisiae deletion strains, locus YNL271C, strain bni1, active compounds read low 0.994 | S. cerevisiae deletion strains, locus YNL298W, strain CLA4, active compounds read low 0.993 | S. cerevisiae deletion strains, locus YNL307C, strain MCK1, active compounds read low 0.995 | S. cerevisiae deletion strains, locus YNR052C, strain pop2, active compounds read low 1.01 | S. cerevisiae deletion strains, locus YOL012C, strain htz1 0.767 | S. cerevisiae deletion strains, locus YOL147C, strain pex11, active compounds read low 0.991 | S. cerevisiae deletion strains, locus YOR061W, strain CKA2, active compounds read low 1 | S. cerevisiae deletion strains, locus YOR069W, strain VPS5, active compounds read low 0.997 | S. cerevisiae deletion strains, locus YOR136W, strain idh2, active compounds read low 0.981 | S. cerevisiae deletion strains, locus YOR144C, strain elg1, active compounds read low 1.01 | S. cerevisiae deletion strains, locus YOR184W, strain ser1, active compounds read low 0.993 | S. cerevisiae deletion strains, locus YOR231W, strain MKK1, active compounds read low 1.01 | S. cerevisiae deletion strains, locus YOR316C, strain cot1, active compounds read low 0.98 | S. cerevisiae deletion strains, locus YPL256C, strain CLN2, active compounds read low 0.983 | S. cerevisiae deletion strains, locus YPR119W, strain clb2, active compounds read low 0.963 | S. cerevisiae deletion strains, locus YPR141C, strain kar3, active compounds read low 0.981 | S. cerevisiae deletion strains, locus YPR163C, strain tif3, active compounds read low 0.977 | S. cerevisiae deletion strains, locus YPR167C, strain met16, active compounds read low 0.957 | S. cerevisiae deletion strains, strain wtn01, active compounds read low 0.977 | S. cerevisiae strains, strain wild type, active compounds read low 1.01
